Experimental data: ChEMBL document CHEMBL3433997, “St. Jude Leishmania screening dataset” (2016)

Experiments:
Assay type in all cases: functional
[1] = molecular target: Solute carrier family 2, facilitated glucose transporter member 1 (Homo sapiens) (UniProt P11166); test: ST_JUDE_LEISH: Cytotoxicity at 2uM final concentration against transgenic Leishmania Mexicana promastigotes LmGLUT1 that are glucose transport deficient and complemented with the human glucose transporter GLUT1. Activity is measured by DNA content using SYBR green in vitro
Chain of Solute carrier family 2, facilitated glucose transporter member 1 (Homo sapiens) (P11166 whole entry): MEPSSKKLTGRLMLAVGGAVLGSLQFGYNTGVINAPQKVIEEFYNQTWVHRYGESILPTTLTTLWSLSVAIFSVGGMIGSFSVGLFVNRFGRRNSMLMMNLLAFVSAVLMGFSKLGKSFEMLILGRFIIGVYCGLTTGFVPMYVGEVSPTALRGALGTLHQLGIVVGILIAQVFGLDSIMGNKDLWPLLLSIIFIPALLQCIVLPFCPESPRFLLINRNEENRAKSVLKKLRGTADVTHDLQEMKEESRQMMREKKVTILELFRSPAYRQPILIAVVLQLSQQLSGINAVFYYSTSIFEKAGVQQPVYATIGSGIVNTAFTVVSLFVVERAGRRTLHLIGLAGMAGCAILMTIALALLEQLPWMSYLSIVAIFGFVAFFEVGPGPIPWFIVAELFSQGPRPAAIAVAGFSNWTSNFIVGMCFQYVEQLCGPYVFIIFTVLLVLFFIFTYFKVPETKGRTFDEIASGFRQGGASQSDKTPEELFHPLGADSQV

[2] = molecular target: Hexose transporter 1 (Plasmodium falciparum) (UniProt O97467); test: ST_JUDE_LEISH: Cytotoxicity at 2uM final concentration against transgenic Leishmania Mexicana promastigotes LmPfHT that are glucose transport deficient and complemented with the Plasmodium falciparum hexose transporter. Activity is measured by DNA content using SYBR green in vitro
[3] = molecular target: Glucose transporter (Leishmania mexicana) (UniProt O61059); test: ST_JUDE_LEISH: Cytotoxicity at 2uM final concentration against transgenic Leishmania Mexicana promastigotes LmGT2 that are glucose transport deficient and complemented with the L. Mexicana glucose transporter 2. Activity is measured by DNA content using SYBR green in vitro

Structure (SMILES)	inhibition [1] [%]	inhibition [2] [%]	inhibition [3] [%]
COc1cc2ncnc(Nc3ccc(OCc4ccccc4Br)c(OC)c3)c2cc1OC	1.37	0.69	-0.16
Clc1ncccc1-c1nc(NCCC(c2ccccc2)c2ccccc2)no1	4.29	2.24	2.64
CC(C)(C)CC(C)(C)c1ccc(O)c(CNC2CCCCC2)c1	1.96	2.09	-0.74
CC(C)C[C@@H](/C=N/NC(N)=O)NC(=O)[C@H](CC(C)C)NC(=O)[C@H](CC(C)C)NC(=O)OCc1ccccc1	5.02	6.9	4.41
Cc1ccc2cc(NC(=O)c3cccc(C(=O)Nc4ccc5nc(C)ccc5c4)n3)ccc2n1	15.1	12.2	11.6
CCCC1N=C(N)N=C(N)N1c1cccc(C(F)(F)F)c1 (stereo not drawn)	0.83	0.06	0.06
